Assay outcomes as filed in PubChem.
AMA1-RON2 inh: qHTS for Inhibitors of AMA1-RON; Towards Development of Antimalarial Drug Lead: Primary Screen. Plasmodium falciparum AMA1 (3D7) - RON2 peptide interaction. AlphaScreen AMA1-biotinylated RON2 peptide binding. Potency, µM (series often up to 58.2 µM), actives largely listed as inhibitors. actives 0.2% (n = 360,000). AID 720542, 2013; active = well fitted inhibition curve with a large enough effect; inconclusive = small, poorly fitted or top-dose-only effect; inactive = no such curve, though single readings can be large or run the other way; note: nearly all actives have a fitted effect of over 45% in size
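AMA1 (3D7) with his tag at 25 nM final met compounds first, then biotinylated RON2 peptide at 25 nM; detection used donor plus acceptor beads, 10 µg/mL apiece, read by AlphaScreen after 30 min at room temperature.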
Shiga toxin inh: A qHTS for Small Molecule Inhibitors of Shiga Toxin. Vero cells, Shiga toxin protein synthesis inhibition reporter. inhibition, % at 38.7 µM. actives 9.2% (n = 290,000). AID 2315, 2010; in the data active = inhibition mostly above about 28%, no sharp cut-off; inactive = mostly below about 43%
MARV entry inh: qHTS for inhibitors of binding or entry into cells for Marburg Virus; Marburg virus pseudotyped entry inhibition, cell reporter; Potency, µM (highest dose often 37.8 µM), hits mostly inhibitors; actives 1.8% (n = 300,000); AID 540276, 2011; calls by dose curve; tested in HEK293 cells
LASV entry inh: qHTS for Inhibitors of binding or entry into cells for Lassa Virus; actives 1.2% (n = 300,000); Potency, µM (titrated, usually from 37.9 µM), hits mostly inhibitors; Lassa virus pseudotype entry inhibition, cell reporter; AID 540256, 2011; calls by dose curve; tested in HEK293 cells; note: nearly all actives have a fitted effect of over 50% in size
CHX counter: Cycloheximide Counterscreen for Small Molecule Inhibitors of Shiga Toxin; max response, %; actives 12% (n = 300,000); cell reporter, cycloheximide protein synthesis inhibition counterscreen; AID 2314, 2010; in the data active = max response mostly above about 13%, no sharp cut-off; inactive = mostly below about 14%; note: read at 38.3 µM for the half of the compounds with a filed dose
Hits are given with their value; . = inactive; ? = inconclusive; / = no result given; [ ] = another dose, or the depositor's remark. The full list was thinned out, with hits kept by preference.

SMILES	AMA1-RON2 inh	Shiga toxin inh	MARV entry inh	LASV entry inh	CHX counter
Nc1nc(COc2ccc(Cl)cc2)cs1	.	65.0	.	.	32.7
CSc1nc(N(C)CCO)c2sc3nc(-c4ccco4)c4c(c3c2n1)CCC4	12µM	.	.	.	.
c1ccc(-c2nc(-c3ccccn3)nc(-c3ccccn3)n2)nc1	.	.	.	.	.
Cc1nc2nc(-c3ccc(Cl)cc3)cn2nc1C	.	93	.	?	38
O=C(Nc1ccc(Cl)cc1)N1CCC(c2ccccc2)C1 (stereo not given)	.	116	?	?	42
CCC(=O)N(C1=C(NC(C)C)C(=O)c2ccccc2C1=O)C(C)C	.	.	/	/	.
COc1ccccc1OCC(=O)N(Cc1nc(-c2ccccc2)no1)C(C)C	.	.	?	7.9µM	.
O=C(N/N=C/c1cc(Cl)c(O)c(Cl)c1)c1cc2c(ccc3ccccc32)o1	.	.	/	/	37
CCOc1ccc(C=Nc2cccc3ncccc23)cc1	.	.	/	/	.
Oc1ccc(-c2cn3cc(C(F)(F)F)ccc3n2)cc1	.	.	5.8µM	2µM	.
CCCNC(=O)c1ccc(C2SCC(=O)N2CCc2ccccc2)cc1 (stereo not given)	.	.	.	10µM	.
O=C(Nc1ccc(Cl)cc1)c1cncs1	.	.	?	?	.
O=C(N/N=C/c1cccnc1)c1ccc(O)cc1	.	.	.	?	19
CCN(CC(N)=O)S(=O)(=O)c1ccc(Br)cc1	.	.	?	.	.
CCOc1ccc(C(=O)NCC(=O)Nc2ccncc2)cc1OCC	.	/	/	/	/
Cc1cc(C(=O)NC(C)CCc2ccccc2)ccc1[N+](=O)[O-] (stereo not given)	.	/	.	.	18
Cc1nn(C)c(N)c1[N+](=O)[O-]	.	.	/	/	.
COc1ccc(-c2cc(C(F)(F)F)nc(SCC(=O)NC(C)c3ccccc3)n2)cc1 (stereo not given)	/	/	.	.	/
C/C(=C\C(=O)c1ccccc1)Nc1ccc(Cl)c(Br)c1	.	/	.	.	/
N#C/C(=C\c1ccc[nH]1)C(=O)Nc1ccccc1F	.	74	?	.	34
CCOC(=O)c1ccc(Nc2cc(C)nc(-c3ccccc3)n2)cc1	.	.	/	/	.
O=C(c1cc(-c2ccccc2)nc2ccccc12)N1CCCC1	.	.	?	.	.
O=[N+]([O-])c1cc(S(=O)(=O)N2CCCC2)ccc1NCCc1ccccc1	.	.	.	.	.
Brc1ccc(OCCOc2cccc3cccnc23)cc1	.	.	.	.	.
O=c1c2ccccc2nc2ccc(N3CCOCC3)nn12	.	52	?	.	28
SMILES	AMA1-RON2 inh	Shiga toxin inh	MARV entry inh	LASV entry inh	CHX counter
O=C(NCc1cccs1)Nc1cccs1	.	33	.	.	38
NS(=O)(=O)c1ccc(N/C=C/C(=O)c2ccc(Br)cc2)cc1	.	77	?	.	61
COc1cc(C)ccc1OCCCOc1ccccc1Br	.	110.2	.	?	64.1
CCOc1ccccc1C1N=C(c2ccc(OC)cc2)CC(c2ccccc2O)N1 (stereo not given)	.	114	.	.	46
Cc1cc(C(=O)N/N=C2\CCCc3ccccc32)c(C)o1	.	.	.	.	26.3
Cc1cccc(/C=N/NC(=O)c2cccc(Cl)c2)n1	.	.	.	.	16
CCN1CCCC1CN(Cc1cc2ccc(C)cc2[nH]c1=O)C(=S)Nc1ccccc1OC (stereo not given)	.	.	?	.	.
COc1ccccc1NC(=O)COC(=O)Cc1c[nH]c2ccccc12	.	.	.	11µM	.
CCCOc1ccc(C(=O)NNC(=S)NC(=O)c2ccccc2)cc1	.	.	/	/	.
CC1CCCN(C2(O)C(=O)Nc3ccc(Cl)cc32)C1 (stereo not given)	.	.	/	/	.
Cc1cccc(N2CCn3c2nc2c3c(=O)n(C/C=C/c3ccccc3)c(=O)n2C)c1	/	/	/	.	/
Clc1cccc(-c2ccc(CNCc3ccccn3)o2)c1	.	81	/	/	32
CCOC(=O)C1CCN(C(=O)c2cccs2)CC1	.	.	/	/	.
Cc1nc(C)c(C(=O)N/N=C/c2c[nH]c3ccccc23)s1	.	.	?	.	.
Cc1ccc(S(=O)(=O)c2nc(S(=O)(=O)c3ccc(C)cc3)c(N3CCN(CCO)CC3)s2)cc1	.	.	/	/	.
Cc1ccccc1CSCCNC(=O)COc1ccc(Cl)cc1	.	.	.	.	.
CCCS(=O)(=O)c1ncc(Cl)c(C(=O)Nc2c(C(=O)c3ccccc3)oc3ccccc23)n1	/	/	.	.	/
CC(C)c1ccc(NC(=O)C2CCCN2S(=O)(=O)c2ccc3nc(-c4ccccc4)[nH]c3c2)cc1 (stereo not given)	/	/	/	.	/
COc1ccccc1NC(CC(=O)c1ccccc1)C(=O)OCC(=O)c1ccc(C)c(C)c1 (stereo not given)	?	37.3	.	?	40.4
Cc1ccccc1-c1nc(-c2ccc(Br)o2)no1	.	97	?	.	44
Cc1ccc(OCc2csc(N)n2)cc1	.	83.3	.	?	34.6
CCOc1ccc(C(=O)COC(=O)CC)cc1	.	42	.	.	23
O=C(NCCc1ccccc1)/C(=C\c1cccc([N+](=O)[O-])c1)NC(=O)c1ccco1	.	.	.	.	.
CCc1ncc(/C=C2\C(=O)Nc3ccccc32)[nH]1	.	.	?	.	26
c1coc(-c2nnc(-c3ccco3)nn2)c1	16µM	43	.	.	47
SMILES	AMA1-RON2 inh	Shiga toxin inh	MARV entry inh	LASV entry inh	CHX counter
O=C(Nc1ccn(Cc2ccccc2)n1)c1ccc(F)cc1	.	85	/	/	45
Cc1ccc(N/C=C(\C#N)c2ccc(OCCCF)cc2)cc1	.	.	.	.	.
c1ccc2c(c1)nc(N1CCN(C3CCCCC3)CC1)c1nnnn12	/	.	/	/	.
COc1ccc(NC(=O)Nc2cccc3c2O[C@H](CN(C)C(=O)Nc2c(C)noc2C)[C@@H](C)CN([C@H](C)CO)C3=O)cc1	.	/	/	/	/
CC(=O)c1ccc(S(=O)(=O)N(C)CC(=O)N2CCCCCC2)cc1	.	.	/	/	.
CCC(C)NC(=O)Cn1ncc2c(C)n(Cc3ccc(F)cc3)c(C)c2c1=O (stereo not given)	/	/	.	.	/
COc1ccc(NS(=O)(=O)c2cc(NC(=O)CCSc3ccccc3)ccc2OC)cc1	.	.	?	?	.
O=C1NC(N2CCOCC2)=N/C1=C/c1ccc2c(c1)OCO2	.	.	.	.	17
CC(=O)Nc1ccc(S(=O)(=O)NCCC(=O)OCC(=O)NNC(=O)c2ccccc2)cc1	.	/	.	.	/
COc1cc2c(cc1OC)C(c1ccccc1O)N(C1CC(=O)N(c3ccccc3)C1=O)CC2 (stereo not given)	.	.	?	.	.
